Screens from PubChem.
eIF4H inh – human eIF4H binding inhibitors, primary screen, translation initiation inhibitor project, biochemical, uHTS, fluorescence polarization. Eukaryotic translation initiation factor 4H (Homo sapiens), Q15056. eIF4H fluorescence polarization binding assay. inhibition, % at 35 µM. hit rate 0.94% among 290,000. AID 2012, 2009;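 note: calls also rest on retests at 20 µM and on dose response follow-up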
PABP FP inh – PABP poly(A) RNA binding inhibitors, primary screen, biochemical, fluorescence polarization, uHTS | Polyadenylate-binding protein 1 (Homo sapiens), P11940 | calls only at 35 µM | hit rate 1% among 290,000 | AID 2014, 2009;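 note: calls also rest on retests at 20 µM and on dose response follow-up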
MLLE-PAM2 inh – inhibitors of PABP1 MLLE–PAM2 peptide binding, primary screen, biochemical, fluorescence polarization, FITC-PAM2, GST-MLLE; Polyadenylate-binding protein 1 (Homo sapiens), P11940; inhibition, % at 20 µM; hit rate 0.36% among 360,000; AID 588489, 2011; in the data active = inhibition above about 35%, passing the limit was not always enough;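 note: plate controls were DMSO wells with GST-MLLE for no effect and wells lacking GST-MLLE protein for full effect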
APOBEC3G inh – APOBEC3G DNA deaminase inhibitors, primary screen, biochemical, fluorescence, single-stranded DNA substrate, uHTS | hit rate 0.28% among 330,000 | recombinant A3G, ssDNA deamination FAM/TAMRA fluorescence | inhibition, % at 20 µM | DNA dC->dU-editing enzyme APOBEC-3G (Homo sapiens), Q9HC16 | AID 493012, 2011;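 active = inhibition of at least 40% at 20 µM, with no more than 30% in the related APOBEC3A deaminase screen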;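 note: plate controls were DMSO wells with A3G for no effect and wells lacking A3G enzyme for full effect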
APOBEC3A inh – APOBEC3A ssDNA deaminase inhibitors, primary screen, selectivity assay for APOBEC3G inhibitor project, biochemical, FAM/TAMRA oligo cleavage fluorescence; recombinant A3A, FAM/TAMRA ssDNA deamination fluorescence; inhibition, % at 20 µM; hit rate 0.41% among 330,000; DNA dC->dU-editing enzyme APOBEC-3A (Homo sapiens), P31941;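 active = at least 40% inhibition at 20 µM here, with at most 30% in a related deaminase screen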;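 note: plate controls were A3A with DMSO for no effect and wells lacking A3A enzyme for full effect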
Target sequence (P31941 whole entry, looked up): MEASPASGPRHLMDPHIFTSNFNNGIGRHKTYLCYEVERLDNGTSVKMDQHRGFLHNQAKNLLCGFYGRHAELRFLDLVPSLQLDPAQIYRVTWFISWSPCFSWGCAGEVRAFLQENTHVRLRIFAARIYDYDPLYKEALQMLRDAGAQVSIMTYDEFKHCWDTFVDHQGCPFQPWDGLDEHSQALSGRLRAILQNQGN
PHOSPHO1 inh – PubChem AID 1565 | Phosphoethanolamine/phosphocholine phosphatase (Homo sapiens), Q8TCT1 | inhibition, % at 13.3 µM | recombinant PHOSPHO1, absorbance phosphatase assay | hit rate 1.1% among 290,000; in the data active = inhibition above about 60%
Target sequence (Q8TCT1 whole entry, looked up): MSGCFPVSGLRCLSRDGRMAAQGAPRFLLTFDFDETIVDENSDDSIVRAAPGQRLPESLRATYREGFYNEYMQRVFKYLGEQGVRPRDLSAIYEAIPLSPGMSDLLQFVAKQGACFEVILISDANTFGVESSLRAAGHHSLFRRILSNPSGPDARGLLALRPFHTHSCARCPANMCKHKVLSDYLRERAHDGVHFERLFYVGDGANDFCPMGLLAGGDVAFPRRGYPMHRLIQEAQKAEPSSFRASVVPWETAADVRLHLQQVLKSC
* marks the source's active call; other numbers are inactive results. A selection: hits, their analogues and other compounds. The true share with any hit is near 2.6%. Unless noted, the rule behind the calls is not given here.

Cc1c(NC(=O)COC(=O)CCC(=O)c2ccc(Cl)cc2)c(=O)n(-c2ccccc2)n1C was read as eIF4H inh -2.1, PABP FP inh inactive, MLLE-PAM2 inh 0.8, APOBEC3G inh -0.2, APOBEC3A inh -2.2 and PHOSPHO1 inh 13.3.
Cc1cc(C)n2nc(SCC(=O)c3cc(C)n(-c4cc(C)on4)c3C)nc2n1 was read as eIF4H inh 4.1, PABP FP inh inactive, MLLE-PAM2 inh 19.6, APOBEC3G inh -5.7, APOBEC3A inh -3.0 and PHOSPHO1 inh 102.3*.
Screening Cc1cc(C)n(NC(=S)NC2CCCC2)c(=O)c1C#N returned eIF4H inh -2.2, PABP FP inh inactive, MLLE-PAM2 inh 44.9*, APOBEC3G inh -3.4, APOBEC3A inh -1.1 and PHOSPHO1 inh 16.9.
Screening O=C1c2ccc3c4c(ccc(c24)C(=O)N1CCCCO)C(=O)N(CCCCO)C3=O returned eIF4H inh inconclusive, PABP FP inh inactive, MLLE-PAM2 inh 63.7* and PHOSPHO1 inh 9.1.
For O=C(CN1C(=O)S/C(=C/c2ccncc2)C1=O)N1CCOCC1 the results were eIF4H inh 0.0, PABP FP inh inactive, MLLE-PAM2 inh 48.8*, APOBEC3G inh -4.9, APOBEC3A inh 1.3 and PHOSPHO1 inh 2.1.
COc1cccc(CNC(=O)C2(C)CCCCN2C)c1 (stereo unspecified) was read as MLLE-PAM2 inh -17.0.
Screening S=C(NC1CC2CCC1C2)N1CCN(c2cccc(Cl)c2)CC1 (stereo unspecified) returned eIF4H inh -7.5, PABP FP inh inactive, MLLE-PAM2 inh -127.3, APOBEC3G inh -14.9, APOBEC3A inh -7.3 and PHOSPHO1 inh -1.7.
For Nc1c(C(=O)c2ccccc2)sc2nsc(SCCN3CCOCC3)c12 the results were eIF4H inh 3.9, PABP FP inh inactive, MLLE-PAM2 inh -44.0, APOBEC3G inh -17.5, APOBEC3A inh -4.0 and PHOSPHO1 inh 60.8*.
Cc1ccc(/C=C2\C(=O)Nc3ccccc32)o1 was read as eIF4H inh 87.4*, PABP FP inh active, MLLE-PAM2 inh 23.3, APOBEC3G inh 4.4, APOBEC3A inh -3.1 and PHOSPHO1 inh -3.4.
`Cc1ccc(C(=O)NNC(=O)c2ccc(NS(=O)(=O)c3cccs3)cc2)o1` gave MLLE-PAM2 inh 2.1, APOBEC3G inh -1.5 and APOBEC3A inh -2.0.
`O=C(CN1C(=O)c2ccccc2S1(=O)=O)Nc1ncccn1` gave MLLE-PAM2 inh 5.5, APOBEC3G inh -13.6 and APOBEC3A inh -5.3.
COc1cc(C(=O)NC(=S)Nc2ccc(NC(=O)c3ccco3)cc2)cc(OC)c1OC was read as eIF4H inh 5.8, PABP FP inh inactive, MLLE-PAM2 inh 36.2*, APOBEC3G inh 0.9, APOBEC3A inh 0.9 and PHOSPHO1 inh 12.1.
For CCN(CC)CCCN=C1N[C@@H](c2ccccc2)C(C(=O)OC)=C(C)N1CC the results were MLLE-PAM2 inh -120.3, APOBEC3G inh 52.9, APOBEC3A inh 76.7 and PHOSPHO1 inh -88.3.
O=[N+]([O-])c1cccc(-c2n[nH]c(=S)n2-c2ccccc2)c1 was read as eIF4H inh -0.5, PABP FP inh inactive, APOBEC3G inh 21.9, APOBEC3A inh -2.7 and PHOSPHO1 inh -130.6.
Screening Cc1ccc(S(=O)(=O)NCc2ccccc2)cc1C(=O)N1CCCC(C(F)(F)F)C1 (stereo unspecified) returned MLLE-PAM2 inh 5.1, APOBEC3G inh -10.0 and APOBEC3A inh -3.3.
Screening O=C(NC(=O)c1ccccc1)Nc1ccccn1 returned eIF4H inh -6.6, PABP FP inh inactive, MLLE-PAM2 inh -4.9, APOBEC3G inh -2.0, APOBEC3A inh -9.1 and PHOSPHO1 inh 67.6*.
NC(=S)n1[nH]c(-c2ccc([N+](=O)[O-])cc2)c(N=Nc2cccc([N+](=O)[O-])c2)c1=O was read as MLLE-PAM2 inh 41.7* and PHOSPHO1 inh -14.5.
For CN(NC(=O)c1ccco1)c1nc2ccccc2nc1C(F)(F)F the results were eIF4H inh active, PABP FP inh active, MLLE-PAM2 inh 2.0, APOBEC3G inh -2.7, APOBEC3A inh 1.0 and PHOSPHO1 inh 20.2.
Screening Cc1ccc(N2C(=O)CC(Sc3ccccc3C(=O)O)C2=O)c([N+](=O)[O-])c1 (stereo unspecified) returned eIF4H inh 2.0, PABP FP inh inactive, MLLE-PAM2 inh 37.7*, APOBEC3G inh -4.2, APOBEC3A inh -1.0 and PHOSPHO1 inh 23.6.
`COc1ccc(NS(=O)(=O)c2cccc(C(=O)NNC(=O)c3cccn3C)c2)cc1` gave eIF4H inh 74.0*, PABP FP inh inactive, MLLE-PAM2 inh -16.4, APOBEC3G inh 5.0, APOBEC3A inh 7.5 and PHOSPHO1 inh 38.1.
CCOC(=O)C1=C(CSc2nc(C)ccc2C#N)OC(N)=C(C#N)C1c1cccc(OC)c1OC (stereo unspecified) was read as eIF4H inh 16.4, PABP FP inh inactive, MLLE-PAM2 inh 26.4, APOBEC3G inh 8.1, APOBEC3A inh -5.6 and PHOSPHO1 inh 76.1*.
Screening O=c1[nH]nc(CNc2ccc(O)cc2)c2ccccc12 returned eIF4H inh 59.0*, PABP FP inh active, MLLE-PAM2 inh 6.3, APOBEC3G inh 6.3, APOBEC3A inh -0.1 and PHOSPHO1 inh 9.7.
`CCN(CC(=O)NC1CCS(=O)(=O)C1)C(=O)c1cc(OC)c(OC)c(OC)c1` (stereo unspecified) gave MLLE-PAM2 inh 4.2, APOBEC3G inh -5.1 and APOBEC3A inh -2.7.
For Cc1ccc(OCC(=O)NNC(=O)C2CCCO2)c(C)c1 (stereo unspecified) the results were eIF4H inh 99.9, PABP FP inh inactive, MLLE-PAM2 inh 7.5, APOBEC3G inh -16.7, APOBEC3A inh -1.6 and PHOSPHO1 inh -32.1.
Screening CCC(Sc1ccccc1C(=O)O)C(=O)O (stereo unspecified) returned eIF4H inh -6.7, PABP FP inh inactive, MLLE-PAM2 inh 7.1, APOBEC3G inh 4.0, APOBEC3A inh 10.0 and PHOSPHO1 inh 15.0.
CC(=O)Nc1ccc(SCC(=O)NC(=O)c2ccccc2Br)cc1 was read as MLLE-PAM2 inh 43.8*, APOBEC3G inh -7.3 and APOBEC3A inh -3.1.
`CC(C)c1ccc(S(=O)(=O)N2CCN(CCC(=O)Nc3ccc(N(C)C)cc3)CC2)cc1` gave eIF4H inh -1.2, PABP FP inh inactive, MLLE-PAM2 inh -4.1 and PHOSPHO1 inh 82.6*.
For Cc1ccccc1-c1cc(C(=O)N/N=C/c2cccnc2)c2ccccc2n1 the results were eIF4H inh 10.1, PABP FP inh inactive, MLLE-PAM2 inh -3.0, APOBEC3G inh -3.2, APOBEC3A inh -0.4 and PHOSPHO1 inh 65.8*.
